# Bioassay records deposited in PubChem by several laboratories.
# 14-3-3 Bad PPI = disrupts binding of bovine 14-3-3 zeta to phospho-Bad peptide | P63103 | TR-FRET 14-3-3zeta/Dy647-pBad peptide displacement, 1 h | inhibition, % at 21.7 µM | 220,000 tested, 0.71% active;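 active = inhibition above about 70%, limit read from the data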
# Target sequence (P63103 whole entry, looked up): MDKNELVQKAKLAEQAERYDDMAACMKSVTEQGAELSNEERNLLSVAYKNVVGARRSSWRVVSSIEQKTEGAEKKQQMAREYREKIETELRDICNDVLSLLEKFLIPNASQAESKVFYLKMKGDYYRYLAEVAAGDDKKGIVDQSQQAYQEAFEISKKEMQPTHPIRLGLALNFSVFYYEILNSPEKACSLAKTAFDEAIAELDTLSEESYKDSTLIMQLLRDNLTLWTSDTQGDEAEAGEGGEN
# Bim-Mcl-1 = inhibitors of Bim-Mcl-1 interaction, human; Q07820; Bead-based flow cytometry, Bim peptide-Mcl-1 binding; inhibition, % at 10 µM; 190,000 tested, 0.1% active; AID 1009; in the data active = inhibition above about 40%
# NCF1 inh = inhibitors of human p47phox binding; 220,000 tested, 0.53% active; AID 1274; p47phox/p22phox peptide binding, fluorescence polarization, 2 h; inhibition, % at 24.7 µM; P14598;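 active = inhibition above about 30%, limit read from the data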
# Target sequence (P14598 whole entry, looked up): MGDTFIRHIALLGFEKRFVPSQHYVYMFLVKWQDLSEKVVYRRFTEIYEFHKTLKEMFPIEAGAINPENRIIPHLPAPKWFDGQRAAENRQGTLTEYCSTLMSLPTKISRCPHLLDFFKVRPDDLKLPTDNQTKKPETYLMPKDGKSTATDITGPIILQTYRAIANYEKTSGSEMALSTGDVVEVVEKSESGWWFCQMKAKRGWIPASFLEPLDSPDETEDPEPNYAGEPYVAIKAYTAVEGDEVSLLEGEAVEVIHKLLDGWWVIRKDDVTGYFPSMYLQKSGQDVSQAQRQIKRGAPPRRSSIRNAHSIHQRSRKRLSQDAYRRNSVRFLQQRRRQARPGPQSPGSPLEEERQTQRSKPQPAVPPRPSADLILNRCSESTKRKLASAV
# Mcl1 Noxa PPI = Mcl-1/Noxa interaction inhibition | Q07820 | TR-FRET Mcl-1/Noxa peptide binding, 2 h | inhibition, % at 21.7 µM | 220,000 tested, 1.5% active;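 active = compounds that cut the protein-peptide binding signal by more than 50% relative to plate controls in a single-dose test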;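 also: His-tagged Mcl-1 with rhodamine Noxa BH3 peptide and terbium anti-His antibody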
# Mcl1-Bid inh = disrupts binding of human Mcl-1 to Bid peptide. TR-FRET Mcl-1/Bid-Dy647 peptide binding, 1536-well. inhibition, % at 21.7 µM. 220,000 tested, 0.97% active. AID 1021;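 active = compounds that cut the binding signal by more than half at the single screening dose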;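 also: His-tagged Mcl-1 with europium anti-His antibody binding Bid BH3 peptide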
# A number is an active result; i = inactive; nt = no result shown; [ ] = another dose, or the depositor's remark. A selection: hits, their analogues and other compounds. The true share with any hit is near 3.2%.
SMILES,14-3-3 Bad PPI,Bim-Mcl-1,NCF1 inh,Mcl1 Noxa PPI,Mcl1-Bid inh
CCOC(=O)Cc1csc(NC(=O)Cn2c(=O)oc3ccccc32)n1,i,nt,i,i,i
CC(/C=N/NC(=O)Cc1cccs1)=C\c1ccco1,i,i,i,i,i
Cc1ccc(NCc2ccccc2O)cc1C,i,i,i,i,i
Nc1c(C(=O)NCC2CCCO2)sc2nc3c(c(-c4ccco4)c12)CC/C3=C\c1ccco1 (centres undefined),i,44,i,98,80
O=C(O)C1CCCCC1C(=O)NCc1cn2ccccc2n1 (centres undefined),i,i,36,i,i
COc1ccc(NC(=O)Cn2c(=O)n(CC3CCCO3)c(=O)c3ccccc32)c(OC)c1 (centres undefined),i,i,i,i,i
Cc1cc(NS(=O)(=O)c2ccc(Nc3nc(-c4ccc(O)cc4)cs3)cc2)no1,i,i,i,69,i
O=C(Cn1cnc2ccccc21)NCc1ccccc1,i,i,i,i,i
Cc1cc(NS(=O)(=O)c2ccc(Nc3nc(-c4ccc(C)c(C)c4)cs3)cc2)no1,i,i,i,i,i
CC(NC(=O)C1CC1)C(c1cccs1)N1CCN(c2ccccc2)CC1 (centres undefined),i,i,i,i,i
C#CCOCCOCCOCCNc1nc(N2CCN(C(=O)C([C@@H](C)CC)n3cc(C(N)CC(C)C)nn3)CC2)nc(N2CCN(C(=O)[C@H](CCC(=O)O)n3cc(C(N)[C@H](C)CC)nn3)CC2)n1 (some centres undefined),i,i,nt,i,i
CCOc1cc(/C=N/Nc2nn3cnnc3c3ccccc23)ccc1O,i,nt,i,56,i
Cc1ccc[n+](CC(=O)Nc2cc(C(F)(F)F)ccc2N2CCOCC2)c1,i,i,i,i,i
Cc1ccccc1-n1c(SCC(=O)NCc2cccs2)nc2ccccc2c1=O,i,i,30,i,i
COc1ccc(OCc2csc(N)n2)cc1,i,i,i,i,i
COc1cccc(N/C=C/c2onc(C)c2[N+](=O)[O-])c1,i,i,i,55,i
CN1CCC(N(C)C(=O)CNC(=O)c2ccc(C(C)(C)C)cc2)CC1,i,i,i,58,i
c1ccc(Oc2nc3ccccc3n3cccc23)cc1,i,i,i,i,67.1
COc1ccc(C(OC(=O)c2ccco2)C(=O)NC2CCCCC2)cc1 (centres undefined),i,i,i,i,i
CCN1CCN(CC(=O)Nc2cc3c(cc2C(C)=O)OCO3)CC1,i,i,i,i,58
COc1cc(CN2CCC(C(=O)N3CCN(c4ccccc4F)CC3)CC2)cc(OC)c1OC,i,i,i,i,i
COc1cccc(CC(=O)Nc2ccc(S(=O)(=O)Nc3nc(C)cc(C)n3)cc2)c1,i,i,i,i,i
Cn1c(SCC(=O)N2CCCC2=O)nc2ccccc21,i,i,i,i,i
Fc1cccc(Cl)c1/C=N/n1c(-c2cccnc2)n[nH]c1=S,i,i,i,i,i
Cc1ccc(/C=C2\SC(=S)N(Cc3ccccc3)C2=O)o1,i,i,i,90,i
SMILES,14-3-3 Bad PPI,Bim-Mcl-1,NCF1 inh,Mcl1 Noxa PPI,Mcl1-Bid inh
COc1cccc(CC(=O)n2nc(N)c3cc4ccc(OC)cc4nc32)c1,i,i,i,i,i
CCCCCc1c(O)nc(SCCN2CCOCC2)[nH]c1=O,i,i,i,i,i
C#CCOCCOCCOCCNc1nc(N2CCN(C(=O)[C@H]([C@@H](C)CC)n3cc([C@@H](N)Cc4ccc(O)cc4)nn3)CC2)nc(N2CCN(C(=O)[C@H]([C@@H](C)CC)n3cc([C@@H](N)Cc4ccc(O)cc4)nn3)CC2)n1,i,i,i,i,i
CCN(CC)CCNC(=O)CCCCn1c(=S)[nH]c2c([nH]c3ccc(OC)cc32)c1=O,i,i,i,61.1,i
CSCCC(NC(=O)COc1ccccc1)C(=O)O (centres undefined),i,i,i,i,i
COC(=O)[C@H](Cc1ccccc1)NC(=O)N1CCN(c2ccc(F)cc2)CC1,i,nt,i,i,i
COc1ccc(OC)c(NS(=O)(=O)Cc2ccccc2)c1,86.7[fluorescence artefact?],i,i,i,i
COCCN(Cc1nc(C2(c3ccc(C)cc3)CCCC2)no1)C(C)C,i,i,i,i,i
CCOC(=O)Cc1csc(NC(=O)c2csc(C)c2)n1,i,i,i,i,i
O=c1[nH]c(/C=C/c2ccccc2[N+](=O)[O-])nc2ccccc12,71[fluorescence artefact?],i,i,i,54
CCN(CC)S(=O)(=O)c1ccc(C)c(NC(=O)CN2CCN(C)CC2)c1,i,nt,i,i,65
O=C(C1CCN(C2CCN(CC3CC=CCC3)CC2)CC1)N1CCOCC1 (centres undefined),i,i,i,i,i
Cc1c(-c2ccccc2)[n+](=O)c2c(n1[O-])CCCC2,i,nt,i,i,i
Cc1ccc(/C=C/C(=O)Nc2sc3c(c2C#N)CCCC3)o1,i,i,i,51.5,i
CCC(=O)OCCNc1cc(Sc2nc3ccccc3[nH]2)c2nonc2c1[N+](=O)[O-],i,i,i,56.7,i
Cc1nc2cc(N3CCCCC3)c(NC(=O)c3ccncc3)cc2c(=O)n1Cc1ccc(Cl)cc1,i,i,i,i,57
Cc1nc2ccc(NC3=NCCCCC3)cc2s1,78.8,i,i,i,i
FC(F)(F)c1cnc(Nc2ccc(N3CCOCC3)cc2)c(Cl)c1,i,i,i,61.0,i
COc1ccc(OC)c(NC(=O)CCc2c[nH]c3ccccc23)c1,i,i,i,i,i
Cn1cccc1/C=C1\SC(=S)N(NC(=O)c2ccccc2O)C1=O,i,nt,i,i,i
COc1ccc2nc3cccc(OC)c3nc2c1,i,i,i,i,i
CN(C)c1ccc(NC(=O)COC(=O)Cn2nnc3ccccc32)cc1,i,i,i,71,i
C/C(=N\NC(=O)C1CC1)c1ccccc1O,i,i,i,i,i
CN1C(=O)/C(=C/c2ccccc2OCc2cccc(F)c2)NC1=S,i,i,i,i,77.7
COCCCN(CC(=O)O)S(=O)(=O)c1cccc(Cl)c1,i,i,i,i,i
SMILES,14-3-3 Bad PPI,Bim-Mcl-1,NCF1 inh,Mcl1 Noxa PPI,Mcl1-Bid inh
CCC(=O)NC1=C(Cl)C(=O)C(NC(=O)CC)=C(Cl)C1=O,i,nt,50,92,i
CC(C)(C)NC(=O)CN(C(=O)c1csnn1)c1cccc2c1CCCC2,i,i,i,i,i
O=C(CC1NCCNC1=O)NC1Cc2ccccc2C1 (centres undefined),i,nt,i,i,i
O=C(O)c1[nH]c2ccccc2c1C=NCc1ccccc1Cl,i,i,i,i,89
CCOC(=O)C1CCCN(Cc2ccc(OCC)cc2)C1 (centres undefined),i,i,i,i,i
Cc1onc(-c2c(Cl)cccc2Cl)c1C(N)=O,i,i,i,i,i
Cc1cc(C)n(Cc2ccccc2F)c(=O)c1C#N,i,i,i,i,i
CCC(=O)Nc1cccc(-c2cn3ccccc3n2)c1,i,i,i,i,i
S=c1nc(-c2cc(Cl)ccc2Cl)[nH][nH]1,i,i,i,i,58
O=C(Nc1ccccc1)NC1CCCc2ccccc21 (centres undefined),i,i,i,i,i
Cc1c(C(=O)OCC2CCCO2)[nH]c2c1C(=O)CC(c1ccco1)C2 (centres undefined),i,i,i,70,i
C=CCc1c(C)[nH]c2c(OC)cccc2c1=S,i,i,i,60,i
